In all, about 5,500 compounds went through this assay and about 2,000 (36%) were called active. Inconclusive results (about 18%) are left out. Rule as the data show it: active = normalized growth mostly below about 0.91 (no sharp cut-off); inconclusive = no clear call, values can overlap the other calls; inactive = mostly above about 0.92. The list shows a part of the results.
Test: chemical genetic growth profiling, strain panel (AID 1159580);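 also: tested at 20 µM; growth read once vehicle control cultures reached saturation at 30 °C; 1 = growth at the plate median or of vehicle wells; lower values mean less growth of the strain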
Details: growth OD

Measured: normalized growth

S=P(N1CC1)(N1CC1)N1CC1
inactive: S. cerevisiae deletion strains, locus YKL009W, strain mrt4, stronger effect = lower value 0.99 | S. cerevisiae deletion strains, locus YKL068W, stronger effect = lower value 1.01 | S. cerevisiae deletion strains, locus YKL085W, strain MDH1 (second series), stronger effect = lower value 0.997 | S. cerevisiae deletion strains, locus YKL085W, strain MDH1, stronger effect = lower value 0.997 | S. cerevisiae deletion strains, locus YKL160W, strain elf1, stronger effect = lower value 1.01 | S. cerevisiae deletion strains, locus YKL190W, strain CNB1, stronger effect = lower value 1 | S. cerevisiae deletion strains, locus YKR001C, strain vps1, stronger effect = lower value 0.994 | S. cerevisiae deletion strains, locus YKR026C, strain gcn3, stronger effect = lower value 0.976 | S. cerevisiae deletion strains, locus YKR091W, strain srl3, stronger effect = lower value 1 | S. cerevisiae deletion strains, locus YLL001W, strain dnm1, stronger effect = lower value 1 | S. cerevisiae deletion strains, locus YLL026W, stronger effect = lower value 1 | S. cerevisiae deletion strains, locus YLL041C, strain sdh2, stronger effect = lower value 1.01 | S. cerevisiae deletion strains, locus YLR027C, strain aat2, stronger effect = lower value 1.01 | S. cerevisiae deletion strains, locus YLR039C, strain RIC1, stronger effect = lower value 1.03 | S. cerevisiae deletion strains, locus YLR058C, strain SHM2, stronger effect = lower value 1.01 | S. cerevisiae deletion strains, locus YLR102C, strain apc9, stronger effect = lower value 1.01 | S. cerevisiae deletion strains, locus YLR113W, strain HOG1, stronger effect = lower value 0.995 | S. cerevisiae deletion strains, locus YLR221C, strain rsa3, stronger effect = lower value 0.996 | S. cerevisiae deletion strains, locus YLR258W, strain gsy2, stronger effect = lower value 1.01 | S. cerevisiae deletion strains, locus YLR262C, strain YPT6 (second series), stronger effect = lower value 1.02 | S. cerevisiae deletion strains, locus YLR262C, strain YPT6, stronger effect = lower value 1.02 | S. cerevisiae deletion strains, locus YLR268W, strain sec22, stronger effect = lower value 0.989 | S. cerevisiae deletion strains, locus YLR320W, strain mms22, stronger effect = lower value 0.994 | S. cerevisiae deletion strains, locus YLR330W, strain CHS5, stronger effect = lower value 1.01 | S. cerevisiae deletion strains, locus YLR342W, strain FKS1 (second series), stronger effect = lower value 1.03 | S. cerevisiae deletion strains, locus YLR342W, strain FKS1, stronger effect = lower value 1.01 | S. cerevisiae deletion strains, locus YLR357W, strain rsc2, stronger effect = lower value 1.03 | S. cerevisiae deletion strains, locus YLR370C, strain arc18, stronger effect = lower value 1.01 | S. cerevisiae deletion strains, locus YLR371W, strain rom2, stronger effect = lower value 1.01 | S. cerevisiae deletion strains, locus YLR384C, strain iki3, stronger effect = lower value 0.994 | S. cerevisiae deletion strains, locus YLR418C, strain cdc73, stronger effect = lower value 0.977 | S. cerevisiae deletion strains, locus YML016C, strain PPZ1, stronger effect = lower value 1 | S. cerevisiae deletion strains, locus YML032C, strain rad52, stronger effect = lower value 1 | S. cerevisiae deletion strains, locus YML120C, strain ndi1, stronger effect = lower value 1.01 | S. cerevisiae deletion strains, locus YML124C, strain tub3, stronger effect = lower value 1 | S. cerevisiae deletion strains, locus YMR058W, strain fet3, stronger effect = lower value 1.02 | S. cerevisiae deletion strains, locus YMR078C, strain ctf18, stronger effect = lower value 1 | S. cerevisiae deletion strains, locus YMR125W, strain sto1, stronger effect = lower value 1 | S. cerevisiae deletion strains, locus YMR129W, stronger effect = lower value 1.01 | S. cerevisiae deletion strains, locus YMR205C, strain PFK2, stronger effect = lower value 1.01 | S. cerevisiae deletion strains, locus YMR223W, strain ubp8, stronger effect = lower value 1 | S. cerevisiae deletion strains, locus YMR231W, strain pep5, stronger effect = lower value 0.993 | S. cerevisiae deletion strains, locus YMR263W, strain SAP30, stronger effect = lower value 1.02 | S. cerevisiae deletion strains, locus YMR307W, strain GAS1, stronger effect = lower value 1.04 | S. cerevisiae deletion strains, locus YNL067W, strain RPL9B, stronger effect = lower value 1.01 | S. cerevisiae deletion strains, locus YNL071W, strain lat1, stronger effect = lower value 1.02 | S. cerevisiae deletion strains, locus YNL128W, strain TEP1, stronger effect = lower value 1.01 | S. cerevisiae deletion strains, locus YNL153C, strain GIM3, stronger effect = lower value 0.997 | S. cerevisiae deletion strains, locus YNL183C, strain NPR1, stronger effect = lower value 0.932 | S. cerevisiae deletion strains, locus YNL209W, strain ssb2, stronger effect = lower value 1.02 | S. cerevisiae deletion strains, locus YNL233W, strain BNI4, stronger effect = lower value 0.998 | S. cerevisiae deletion strains, locus YNL248C, strain rpa49, stronger effect = lower value 0.999 | S. cerevisiae deletion strains, locus YNL250W, strain rad50, stronger effect = lower value 0.995 | S. cerevisiae deletion strains, locus YNL271C, strain bni1, stronger effect = lower value 1.01 | S. cerevisiae deletion strains, locus YNL298W, strain CLA4, stronger effect = lower value 1.02 | S. cerevisiae deletion strains, locus YNL307C, strain MCK1, stronger effect = lower value 1.01 | S. cerevisiae deletion strains, locus YNL322C, strain KRE1 (second series), stronger effect = lower value 1.01 | S. cerevisiae deletion strains, locus YNL322C, strain KRE1, stronger effect = lower value 1.01 | S. cerevisiae deletion strains, locus YNR049C, strain mso1, stronger effect = lower value 1.01 | S. cerevisiae deletion strains, locus YNR052C, strain pop2, stronger effect = lower value 1 | S. cerevisiae deletion strains, locus YOL006C, strain TOP1, stronger effect = lower value 1.04 | S. cerevisiae deletion strains, locus YOL012C, strain htz1 0.982 | S. cerevisiae deletion strains, locus YOL147C, strain pex11, stronger effect = lower value 1.04 | S. cerevisiae deletion strains, locus YOR001W, strain rrp6, stronger effect = lower value 1.01 | S. cerevisiae deletion strains, locus YOR061W, strain CKA2, stronger effect = lower value 1.01 | S. cerevisiae deletion strains, locus YOR069W, strain VPS5, stronger effect = lower value 0.992 | S. cerevisiae deletion strains, locus YOR070C, strain gyp1, stronger effect = lower value 1.01 | S. cerevisiae deletion strains, locus YOR080W, strain dia2, stronger effect = lower value 1 | S. cerevisiae deletion strains, locus YOR083W, strain WHI5, stronger effect = lower value 0.997 | S. cerevisiae deletion strains, locus YOR106W, strain vam3, stronger effect = lower value 0.997 | S. cerevisiae deletion strains, locus YOR136W, strain idh2, stronger effect = lower value 1 | S. cerevisiae deletion strains, locus YOR144C, strain elg1, stronger effect = lower value 1.01 | S. cerevisiae deletion strains, locus YOR184W, strain ser1, stronger effect = lower value 1.01 | S. cerevisiae deletion strains, locus YOR231W, strain MKK1, stronger effect = lower value 1 | S. cerevisiae deletion strains, locus YOR265W, strain rbl2, stronger effect = lower value 1.01 | S. cerevisiae deletion strains, locus YOR270C, strain vph1, stronger effect = lower value 1.01 | S. cerevisiae deletion strains, locus YOR290C, strain snf2, stronger effect = lower value 1.01 | S. cerevisiae deletion strains, locus YOR316C, strain cot1, stronger effect = lower value 1 | S. cerevisiae deletion strains, locus YPL051W, strain arl3, stronger effect = lower value 1.01 | S. cerevisiae deletion strains, locus YPL055C, strain LGE1, stronger effect = lower value 0.989 | S. cerevisiae deletion strains, locus YPL078C, strain atp4, stronger effect = lower value 1.01 | S. cerevisiae deletion strains, locus YPL106C, strain sse1, stronger effect = lower value 1.02 | S. cerevisiae deletion strains, locus YPL240C, strain hsp82, stronger effect = lower value 0.996 | S. cerevisiae deletion strains, locus YPL241C, strain CIN2, stronger effect = lower value 0.991 | S. cerevisiae deletion strains, locus YPL256C, strain CLN2, stronger effect = lower value 0.991 | S. cerevisiae deletion strains, locus YPR119W, strain clb2, stronger effect = lower value 1.01 | S. cerevisiae deletion strains, locus YPR141C, strain kar3, stronger effect = lower value 0.996 | S. cerevisiae deletion strains, locus YPR163C, strain tif3, stronger effect = lower value 1 | S. cerevisiae deletion strains, locus YPR167C, strain met16, stronger effect = lower value 0.992 | S. cerevisiae deletion strains, strain wtn01, stronger effect = lower value 0.983 | S. cerevisiae strains, strain wild type, stronger effect = lower value 1.01

— PubChem BioAssay AID1159580 (chemical genetic matrix, 2015)
